The source of these data is PubChem BioAssay.

In general, AC50 refers to the concentration at which the activity in the assay is half-maximal.

Results filed as inconclusive are left out. Active and inactive are the calls of the source. Cut-off not given; nearly all actives show AC50 up to about 26 µM.

A short description of the first experiment: viability loss in pontine glioma line – cell-based, SU-DIPG-XXV, MIPE5.0, CellTiter-Glo, qHTS, dose response (AID 1347065).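 Further: cells exposed to compound for 48 hours before ATP readout.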 Conditions: CellTiter-Glo ATP luminescence. A general note: In ATP-based viability assays light output follows the ATP content of the culture.
Take `NC[C@@](O)(c1ccc(Cl)cc1)c1ccc(-c2cn[nH]c2)cc1`: the concentration at half-maximal activity (AC50) was 13.2 µM (active). On to `COc1cc2c3c(n(CCCNCCO)c(=O)c2cc1OC)-c1cc2c(cc1C3=O)OCO2`, for which the AC50 is 4.68 µM (active).

Consider `CCN1CCN(Cc2ccc(NC(=O)Nc3ccc(Oc4cc(NC)ncn4)cc3)cc2C(F)(F)F)CC1`, for which the AC50 was 10.5 µM (active). The same measure, in the same setting: for `Cc1cc(OCCCc2c3n(c4c(-c5c(C)nn(C)c5C)c(Cl)ccc24)[C@H](C)CN(c2cn(C)c4ccc(C(=O)O)cc24)C3=O)cc(C)c1Cl` the value was 0.468 µM (active).

The next experiment in a line: JHH-DIPG-1 glioma cell viability, MIPE5.0 library, CellTiter-Glo luminescence, qHTS (AID 1347067).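 Further: cells exposed to compound for 48 hours before readout.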 To be noted: JHH-DIPG-1 glioma viability, CellTiter-Glo ATP luminescence.
As for `N#Cc1ccnc(N2C(=O)CC[C@H]2C(=O)N(c2cncc(F)c2)C(C(=O)NC2CC(F)(F)C2)c2ccccc2Cl)c1` (stereo partly drawn), the outcome was inactive. As for `Cc1ccc(-c2ccc3ncc4c(c3n2)n(C2CCN(C(=O)[C@H](C)O)CC2)c(=O)n4C)cn1`, the AC50 is 0.372 µM (active). As to `COc1ccc(N(C)c2nc(C)nc3ccccc23)cc1`, the concentration at half-maximal activity (AC50) was 0.0105 µM (active). `C1=C/COCc2cc(ccc2OCCN2CCCC2)Nc2nccc(n2)-c2cccc(c2)COC/1`: the half-maximal activity concentration (AC50) is 4.17 µM (active).

Turning to `Cc1ncc(NC(=O)c2cccc(C(F)(F)F)c2)cc1-c1cnc(OC2CCOCC2)c(N2CCOCC2)c1`, the AC50 is 4.68 µM (active). Consider `CCCC(CCC)C(=O)Nc1ccn([C@@H]2O[C@H](CO)[C@@H](O)C2(F)F)c(=O)n1`, for which the call was inactive. The same measure, in the same setting: with `CN1C(=O)[C@@H](NC(=O)c2n[nH]c(Cc3ccccc3)n2)COc2ccccc21` the entry was “inactive”. With `O=C(/C=C/c1ccc2ccc(C(F)(F)F)cc2n1)c1ccncc1`, the concentration at half-maximal activity (AC50) was 2.35 µM (active). On to `CC(C)n1cc(-c2ccc3c(c2)N(C)CC3)c2c(NS(=O)(=O)c3ccn(C)n3)ccnc21`, for which the outcome was inactive. Turning to `CN1CCN(c2ccc(Nc3ncc4cc(C#N)c(=O)n(C5CCCC5)c4n3)cc2)CC1`, the AC50 is 10.5 µM (active). For the compound `CCn1c(=O)c(-c2ccc(-c3cncs3)cc2Cl)cc2cnc(Nc3ccc(N4CCN(C)CC4)cc3)nc21`, the half-maximal activity concentration (AC50) was 5.25 µM (active). Consider `CS(=O)(=O)c1ccc(Oc2cc(F)cc(C#N)c2)c2c1[C@H](O)C(F)(F)C2`, for which the compound was classed as inactive. With `Cc1ccc(NC(=O)NCc2ccc3c(c2)CN(C2CCC(=O)NC2=O)C3=O)cc1Cl` (stereo not drawn), the AC50 is 0.00118 µM (active).

As for `CNCCn1c(=O)c2cc(OC)c(OC)cc2c2cnc3cc4c(cc3c21)OCO4`, the AC50 is 0.481 µM (active). Regarding `NS(=O)(=O)NCCNc1nonc1C(=Nc1ccc(F)c(Br)c1)NO`, the outcome was inactive.

As to `C=CC(=O)N1CCC(Oc2cc3c(Nc4ccc(Cl)c(Cl)c4F)ncnc3cc2OC)CC1`, the AC50 was 5.25 µM (active). The same measure, in the same setting: with `NC(=O)/C(=C/n1cnc(-c2cc(C(F)(F)F)cc(C(F)(F)F)c2)n1)c1cncnc1` the figure was 11.8 µM (active). As for `C=C1C(=O)O[C@H]2C[C@H](C)C(/C=C/C(C)=O)=CC[C@H]12`, the AC50 is 3.32 µM (active). Take `O=C1NC(=O)C(c2cnc3ccccn23)=C1c1cn2c3c(cc(F)cc13)CN(C(=O)N1CCCCC1)CC2`: the AC50 is 20.9 µM (active).

On to `O=C(NC[C@H](O)CN1CCc2ccccc2C1)c1cc(NC2COC2)ncn1`, for which the compound was classed as inactive. As for `C[C@@H]1CC(=O)Nc2cccc(-c3cnn(C(C)(C)C)c3)c2N1`, the result was inactive.

Regarding `C[C@@H](Oc1cc(C(=O)Nc2ccc(C(=O)N3CCN(C)CC3)cc2)nnc1N)c1c(Cl)ccc(F)c1Cl`, the AC50 is 16.6 µM (active).

For `CC(C)N(CCCNC(=O)Nc1ccc(C(C)(C)C)cc1)C[C@H]1O[C@@H](n2ccc3c(N)ncnc32)[C@H](O)[C@@H]1O`, the result was inactive. On to `Cc1cc(Oc2ccc3nc(COc4ccc(CC5SC(=O)NC5=O)cc4)n(C)c3c2)cc(C)c1N` (stereo not drawn), for which the outcome was inactive. Still for that read-out and setting: with `OC1CCC([C@H](O)C[C@H]2c3c(F)cccc3-c3cncn32)CC1` (stereo partly drawn) the entry was “inactive”.

With `Cn1cc(-c2ccc(S(=O)(=O)n3ccc(/C=C/C(=O)Nc4ccccc4N)c3)cc2)cn1`, the AC50 was 1.86 µM (active). Same read-out and setting: with `Cc1ccc(NC(=O)Nc2nnc(Sc3ncnc4cc(OCCCN5CCOCC5)ccc34)s2)cc1` the figure was 2.35 µM (active); with `Cc1[nH]c(/C=C2\C(=O)Nc3ccc(F)cc32)c(C)c1C(=O)NC[C@H](O)CN1CCOCC1`, 16.6 µM (active); with `CN1CCN(Cc2ccc(Nc3ncc(Cl)c(Nc4ccccc4S(=O)(=O)N(C)C)n3)cc2)CC1`, 0.382 µM (active). Still for that read-out and setting: with `O=S(=O)(Nc1ccc(-c2cccnc2)c2cccnc12)c1cccc(C(F)(F)F)c1` the figure was 7.42 µM (active); with `COc1cccc2c1C(=O)c1c(O)c3c(c(O)c1C2=O)C[C@@](O)(/C(CO)=N/NC(=O)CCCCCN1C(=O)C=CC1=O)C[C@@H]3O[C@H]1C[C@H](N)[C@H](O)[C@H](C)O1`, 2.95 µM (active). `CC(C)(C)C(=O)CN1C(=O)[C@H](NC(=O)Nc2cccc(C(=O)O)c2)CN(C2CCCCC2)c2ccccc21`: the compound was classed as inactive. Regarding `CC(C)(NS(=O)(=O)c1ccc2c(Cl)cnc(N=C(N)N)c2c1)C(=O)O`, the call was inactive. On the same count and under the same terms, with `COC(=O)N(C)c1c(N)nc(-c2nn(Cc3ccccc3F)c3ncccc23)nc1N` the entry was “inactive”; with `C[C@H]1CN(C[C@H](Cc2ccccc2)C(=O)NCC(=O)O)CC[C@@]1(C)c1cccc(O)c1`, “inactive”. Regarding `NC[C@@](O)(c1ccc(Cl)cc1)c1ccc(-c2cn[nH]c2)cc1`, the AC50 is 26.3 µM (active). The same measure, in the same setting: for `COc1cc2c3c(n(CCCNCCO)c(=O)c2cc1OC)-c1cc2c(cc1C3=O)OCO2` the value was 2.63 µM (active); for `CCN1CCN(Cc2ccc(NC(=O)Nc3ccc(Oc4cc(NC)ncn4)cc3)cc2C(F)(F)F)CC1`, 3.72 µM (active).

For the compound `Cc1cc(OCCCc2c3n(c4c(-c5c(C)nn(C)c5C)c(Cl)ccc24)[C@H](C)CN(c2cn(C)c4ccc(C(=O)O)cc24)C3=O)cc(C)c1Cl`, the AC50 is 9.34 µM (active).
